Source: PubChem BioAssay
The source made the active and inactive calls.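 The calls were made as follows, unless noted: active = inhibition above 20% together with a positive visual image hit; inconclusive = visual image hit but inhibition not above 20%; inactive = no visual image hit.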

experiment: inhibitors of TNFa-induced NFkB p65 translocation, primary screen, imaging, HUVEC, MLSMR starter and 10KST1 sets (AID 438); details: HUVEC TNFa-induced p65 nuclear translocation; cell count: measured here: nuclei count (cytotoxicity indicator), at 2.08 µM; inhibition: at 2 µM, stronger effect = higher value, 0% TNFa-plus-vehicle, 100% no-TNFa wells;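 also: compound added about 3h40 before a 20 min TNFalpha stimulation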;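 as to inhibition: signal is the nuclear over cytoplasmic p65 intensity ratio per well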

SMILES	inhibition	cell count
CCSc1nc2c(c(=O)n(C)c(=O)n2C)n1Cc1ccc(Cl)cc1	3.3% (inactive)	440
COc1ccccc1N1CCN(C(=O)c2oc3cc(C)c(C)cc3c2C)CC1	1.3% (inactive)	355
CC(C)CCNC(=O)NC(=O)CSc1nnc(-c2ccccc2Br)o1	-16.6% (inactive)	538
C=CCSc1ncccc1C(=O)O	6.9% (inactive)	709
CC1CCc2nc(NC(=O)CN3CCN(Cc4ccc5c(c4)OCO5)CC3)sc2C1 (stereo not given)	-9.3% (inactive)	641
CC(=O)CC(=O)Nc1ccccc1NC(C)=O	6.5% (inactive)	470
CC(C)OC(=O)CSc1nnc(Cc2ccccc2)n1Cc1ccco1	28.5% (active)	726
O=C(NCCN1CCCC1)C1COc2ccccc2O1 (stereo not given)	-0.5% (inactive)	511
COC(=O)c1ccc2c(=O)n(Cc3ccco3)c(SCC(=O)Nc3ccc(C)c(Cl)c3)nc2c1	5% (inactive)	445
CCC1(CC)C(=O)C(C)(C)C(=O)OC1c1cccs1 (stereo not given)	-8.8% (inactive)	750
CCOc1ccc(OCC)c2sc(C)nc12	2.4% (inactive)	339
CC(=O)Nc1cccc(-c2nnc(-c3ccccc3)o2)c1	0.4% (inactive)	378
CCOC(=O)C1=C(C)NC(=O)C(C#N)C1c1ccco1 (stereo not given)	-1.2% (inactive)	319
O=C1CN=C(Nc2cccc(C(F)(F)F)c2)N1C1CCCC1	4.8% (inactive)	421
COc1ccc(-c2nnc3ccc(SC(C(C)=O)C(C)=O)nn23)cc1OC	-17% (inactive)	605
CSc1nnc2c3ccccc3n(CCc3ccccc3)c2n1	-0.5% (inactive)	665
CC(C)(C)n1nc2c(c1NC(=O)COc1ccc(Cl)cc1)CSC2	3.8% (inactive)	643
COc1cccc(N2CCN(Cc3nc(N)nc(Nc4ccccc4OC)n3)CC2)c1	2.9% (inactive)	495
Cc1cc(C)cc(NC(=O)N2CCC(c3nc4ccccc4o3)CC2)c1	7.5% (inactive)	405
O=C1CCC(=O)N1OCCCCOc1ccccc1	3.7% (inactive)	692

SMILES	inhibition	cell count
Cc1cc(C)c2c(=O)[nH]c(=O)n(Cc3ccccc3)c2n1	20% (inactive)	303
Cc1ccc(CNC(=O)C2CCCN(S(=O)(=O)c3cccnc3)C2)cc1 (stereo not given)	-3.9% (inactive)	313
COc1ccccc1OC(=O)c1ccc(SC)cc1OC	-15.2% (inactive)	384
COc1ccccc1OC(=O)c1ccc2nsnc2c1	-11.4% (inactive)	623
CCCCCCNC(=O)Cc1c(O)c2ccccc2[nH]c1=O	3.2% (inactive)	342
CCCOc1nc(N)c(C#N)c(-c2ccccc2F)c1C#N	1.2% (inactive)	359
CCOC(=O)c1cc(-c2ccc(Cl)s2)nc2c1c(C)nn2C	-11% (inactive)	473
COc1ccc(-n2c(SCC(=O)Nc3ccc(C(=O)O)cc3)nnc2-c2cccs2)cc1	2.8% (inactive)	443
COC(=O)c1nc2n(n1)C(c1ccc(OC)c(OC)c1)C(C(=O)OC1CCCCC1)=C(C)N2 (stereo not given)	-14.8% (inactive)	603
O=C(NC12CC3CC(CC(C3)C1)C2)C1CCCN1C(=O)NC1CCCCC1 (stereo not given)	-1.3% (inactive)	559
O=C(Nc1cccc(C(F)(F)F)c1)c1cccnc1N1CCCC1	4.5% (inactive)	360
COCCn1c(SCC(=O)Nc2nnc(C)s2)nnc1-c1ccncc1	-7.5% (inactive)	564
Cc1noc(C)c1S(=O)(=O)NCCN1CCN(c2ccccc2)CC1	-5.2% (inactive)	413
c1ccc(OCCOc2ncnc3sccc23)cc1	-22% (inactive)	395
CC(c1nnc(SCC(=O)Nc2sccc2C#N)n1-c1ccc(Cl)cc1)N(C)C (stereo not given)	-20.1% (inactive)	539
CNC(=O)c1ccccc1NC(=O)c1c(O)c2c([nH]c1=O)CCCC2	16.6% (inactive)	433
O=C(C1CCC1)N1CCc2cc(S(=O)(=O)Nc3ccc4c(c3)OCO4)ccc21	10.1% (inactive)	606
Cc1c(C(=O)OC(C)C)[nH]c2c1C(=O)CCC2	-3.5% (inactive)	437
Cc1nc(-c2cnn(-c3ccccc3)c2)c2cc(C)oc2n1	-2.8% (inactive)	312
COc1ccc(OC(C)C(=O)N2CC(C)OC(C)C2)cc1 (stereo not given)	12.2% (inactive)	436

experiment: inhibitors of mutant huntingtin aggregation, primary screen, imaging, exon1htt(103Q)mCFP cells, high-content imaging (AID 483;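 active = visual image review flags a hit and inhibition of aggregation exceeds 20%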;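 also: compound exposure lasted 3 days before fixation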;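 as to nuclei count: percent of the per-plate median nuclei count of sample wells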); details: exon1htt(103Q)mCFP cell line, aggregate imaging, at 2 µM; inhibition of aggregation: stronger effect = higher value; nuclei count: measured here: cell count, toxicity

SMILES	inhibition of aggregation	nuclei count
CCSc1nc2c(c(=O)n(C)c(=O)n2C)n1Cc1ccc(Cl)cc1	0.4% (inactive)	106%
COc1ccccc1N1CCN(C(=O)c2oc3cc(C)c(C)cc3c2C)CC1	-10.8% (inactive)	101%
CC(C)CCNC(=O)NC(=O)CSc1nnc(-c2ccccc2Br)o1	2% (inactive)	104%
C=CCSc1ncccc1C(=O)O	-8.1% (inactive)	108%
CC1CCc2nc(NC(=O)CN3CCN(Cc4ccc5c(c4)OCO5)CC3)sc2C1 (stereo not given)	2% (inactive)	100%
CC(=O)CC(=O)Nc1ccccc1NC(C)=O	-2.9% (inactive)	108%
CC(C)OC(=O)CSc1nnc(Cc2ccccc2)n1Cc1ccco1	-13% (inactive)	106%
O=C(NCCN1CCCC1)C1COc2ccccc2O1 (stereo not given)	-4.3% (inactive)	73.8%
COC(=O)c1ccc2c(=O)n(Cc3ccco3)c(SCC(=O)Nc3ccc(C)c(Cl)c3)nc2c1	10.1% (inactive)	115%
CCC1(CC)C(=O)C(C)(C)C(=O)OC1c1cccs1 (stereo not given)	10.4% (inactive)	91.1%
CCOc1ccc(OCC)c2sc(C)nc12	8.2% (inactive)	102%
CC(=O)Nc1cccc(-c2nnc(-c3ccccc3)o2)c1	4.1% (inactive)	105%
CCOC(=O)C1=C(C)NC(=O)C(C#N)C1c1ccco1 (stereo not given)	6.1% (inactive)	86.2%
O=C1CN=C(Nc2cccc(C(F)(F)F)c2)N1C1CCCC1	-11% (inactive)	107%
COc1ccc(-c2nnc3ccc(SC(C(C)=O)C(C)=O)nn23)cc1OC	14.3% (inactive)	100%
CSc1nnc2c3ccccc3n(CCc3ccccc3)c2n1	20.5% (inactive)	83.8%
CC(C)(C)n1nc2c(c1NC(=O)COc1ccc(Cl)cc1)CSC2	13.9% (inactive)	93.1%
COc1cccc(N2CCN(Cc3nc(N)nc(Nc4ccccc4OC)n3)CC2)c1	-8.8% (inactive)	97.2%
Cc1cc(C)cc(NC(=O)N2CCC(c3nc4ccccc4o3)CC2)c1	-19.5% (inactive)	94.7%
O=C1CCC(=O)N1OCCCCOc1ccccc1	-1.2% (inactive)	105%

SMILES	inhibition of aggregation	nuclei count
Cc1cc(C)c2c(=O)[nH]c(=O)n(Cc3ccccc3)c2n1	-9.7% (inactive)	114%
Cc1ccc(CNC(=O)C2CCCN(S(=O)(=O)c3cccnc3)C2)cc1 (stereo not given)	-2.8% (inactive)	89.2%
COc1ccccc1OC(=O)c1ccc(SC)cc1OC	6.6% (inactive)	99.3%
COc1ccccc1OC(=O)c1ccc2nsnc2c1	25% (inactive)	87.8%
CCCCCCNC(=O)Cc1c(O)c2ccccc2[nH]c1=O	-12.8% (inactive)	122%
CCCOc1nc(N)c(C#N)c(-c2ccccc2F)c1C#N	10.7% (inactive)	98.5%
CCOC(=O)c1cc(-c2ccc(Cl)s2)nc2c1c(C)nn2C	-13.7% (inactive)	95%
COc1ccc(-n2c(SCC(=O)Nc3ccc(C(=O)O)cc3)nnc2-c2cccs2)cc1	-7.1% (inactive)	91.6%
COC(=O)c1nc2n(n1)C(c1ccc(OC)c(OC)c1)C(C(=O)OC1CCCCC1)=C(C)N2 (stereo not given)	-3.4% (inactive)	99.2%
O=C(NC12CC3CC(CC(C3)C1)C2)C1CCCN1C(=O)NC1CCCCC1 (stereo not given)	15.8% (inactive)	96.2%
O=C(Nc1cccc(C(F)(F)F)c1)c1cccnc1N1CCCC1	-13% (inactive)	105%
COCCn1c(SCC(=O)Nc2nnc(C)s2)nnc1-c1ccncc1	7.7% (inactive)	99.2%
Cc1noc(C)c1S(=O)(=O)NCCN1CCN(c2ccccc2)CC1	-8.9% (inactive)	118%
c1ccc(OCCOc2ncnc3sccc23)cc1	-0.7% (inactive)	106%
CC(c1nnc(SCC(=O)Nc2sccc2C#N)n1-c1ccc(Cl)cc1)N(C)C (stereo not given)	2% (inactive)	101%
CNC(=O)c1ccccc1NC(=O)c1c(O)c2c([nH]c1=O)CCCC2	-9.3% (inactive)	98.8%
O=C(C1CCC1)N1CCc2cc(S(=O)(=O)Nc3ccc4c(c3)OCO4)ccc21	18.8% (inactive)	92%
Cc1c(C(=O)OC(C)C)[nH]c2c1C(=O)CCC2	15.4% (inactive)	86.8%
Cc1nc(-c2cnn(-c3ccccc3)c2)c2cc(C)oc2n1	10.4% (inactive)	85.8%
COc1ccc(OC(C)C(=O)N2CC(C)OC(C)C2)cc1 (stereo not given)	-4.6% (inactive)	97.2%
